SMILES strings stand for the structures. The source made the active and inactive calls. The rule behind the calls is not given here.

In the assay the target is Pantothenate synthetase (Mycobacterium tuberculosis (strain ATCC 25618 / H37Rv)) (UniProt P9WIL5). Put plainly: Recombinant Mtb pantothenate synthetase (PanC) inhibitors, coupled enzyme, confirmatory (AID 375).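 Note: 0% = full reaction with vehicle and 100% = no enzyme background.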 As to conditions: coupled enzyme assay; at 10 µM, active compounds read high.
Chain of Pantothenate synthetase (Mycobacterium tuberculosis (strain ATCC 25618 / H37Rv)) (P9WIL5 whole entry, looked up): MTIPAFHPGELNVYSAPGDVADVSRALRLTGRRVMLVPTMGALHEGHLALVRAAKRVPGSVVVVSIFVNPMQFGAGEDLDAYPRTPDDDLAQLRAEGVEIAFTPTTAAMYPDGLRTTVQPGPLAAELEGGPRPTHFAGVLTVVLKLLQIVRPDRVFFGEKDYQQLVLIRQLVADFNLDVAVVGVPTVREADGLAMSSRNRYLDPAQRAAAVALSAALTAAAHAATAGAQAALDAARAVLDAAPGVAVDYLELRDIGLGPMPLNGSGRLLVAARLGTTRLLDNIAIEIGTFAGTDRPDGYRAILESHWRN
In the case of `O=C1CN(C(=O)COC(=O)c2ccccc2NC(=O)c2ccco2)c2ccccc2N1`, the inhibition – broadly, the relative decrease from the control value, in per cent – was 0% (inactive).
In the case of `Cc1cccc2cc(CN(CCN3CCCC3)C(=O)NC3CCCCC3)c(=O)[nH]c12`, the inhibition was 0% (inactive).
Turning to `CC(=O)N(c1ccc(N(C(C)=O)S(=O)(=O)c2cccs2)cc1)S(=O)(=O)c1cccs1`, the inhibition was 0% (inactive).
On to `O=C(O)CCNc1ccc2c(c1)OCCO2`, for which the inhibition is 0% (inactive).
In the case of `CC(C)(O)C1=NOC(c2ccccc2)C1` (stereo not drawn), the inhibition was 0% (inactive).
Under `O=C(/C=N/O)Nc1cccnc1` stands 0% (inactive); under `CC(=O)N1CCN(S(=O)(=O)c2cccc(C(=O)Nc3ccc4c(c3)CCC4)c2)CC1`, 0% (inactive); under `Cc1ccc(CNC(=O)C2CC(=O)OC23CCCC3)c(C)c1` (stereo not drawn), 0% (inactive).
For `COc1cc(NC(=O)C(C)Oc2ccccc2)c(C(=O)O)cc1OC` (stereo not drawn) the value was 0% (inactive); for `CCOC(=O)c1sc(NC(=O)CSc2ncn(-c3ccccc3)n2)nc1C`, 3% (inactive).
For the compound `CCC1C(=O)n2nc(-c3ccccc3)cc2N=C1C` (stereo not drawn), the inhibition was 0% (inactive).
On to `COc1cccc(-c2nc3n(n2)C(c2ccccc2Cl)C(C(N)=O)=C(C)N3)c1` (stereo not drawn), for which the inhibition was 0% (inactive).
For `COc1ccccc1N1CCN(c2cc(N3CCCC3)nc(C)n2)CC1` the value was 0% (inactive).
`CCC(=O)N1CCN(CCN=CC2=C(O)CC(C)(C)CC2=O)CC1`: the inhibition was 0% (inactive).
On to `Nc1nc(Nc2cccc3ccccc23)nc(C2CCCC2=O)n1` (stereo not drawn), for which the inhibition is 5% (inactive).
For `CCCNC(=O)C1CC(=O)N(c2ccc(OCC(=O)Nc3cc(C)cc(C)c3)cc2)C1` (stereo not drawn) the value was 0% (inactive).
Under `COC(=O)CSc1nnc(CSc2nc(C)cc(C)n2)n1Cc1ccco1` stands 0% (inactive); under `CCN(C(=O)c1c(OC)cccc1OC)c1nnc(-c2cccnc2)s1`, 0% (inactive); under `Fc1ccc(-c2nnc3ccc(N4CCCC4)nn23)cc1`, 1% (inactive).
Under `CN(C)c1cccc(N=C2C=C(N3CCOCC3)CC(C)(C)C2)c1` stands 0% (inactive); under `C=C(C)CSc1nnc(-c2cccc(S(=O)(=O)N(C)C)c2)n1-c1cc(OC)ccc1OC`, 1% (inactive); under `Cc1cccc(N2CCN(S(=O)(=O)c3ccc4c(c3)CCC(=O)N4)CC2C)c1` (stereo not drawn), 6% (inactive).
`S=C(c1cccs1)N1CCCC1`: the inhibition is 0% (inactive).
